# Bioassay records (PubChem BioAssay)
# ALR inh: blocks human ALR sulfhydryl oxidase activity; inhibition, % (concentration not given with the values); hit rate 3.8% among 290,000; purified ALR, DTT oxidation, H2O2 HRP-luminol luminescence; AID 485317; P55789;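 active means mean replicate inhibition above about 79%, with every replicate also reaching it, limit read from the data; inconclusive means only one of the two criteria met; inactive means mean below limit and not every replicate reaching it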
# A3A deaminase: human APOBEC3A DNA deaminase inhibition; hit rate 0.41% among 330,000; inhibition, % at 20 µM; recombinant A3A, FAM/TAMRA ssDNA deamination fluorescence;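 active means at least 40% inhibition at 20 µM here, with at most 30% in a related deaminase screen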;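 further: plate controls were A3A with DMSO for no effect and wells lacking A3A enzyme for full effect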
# Target sequence (P31941 whole entry, looked up): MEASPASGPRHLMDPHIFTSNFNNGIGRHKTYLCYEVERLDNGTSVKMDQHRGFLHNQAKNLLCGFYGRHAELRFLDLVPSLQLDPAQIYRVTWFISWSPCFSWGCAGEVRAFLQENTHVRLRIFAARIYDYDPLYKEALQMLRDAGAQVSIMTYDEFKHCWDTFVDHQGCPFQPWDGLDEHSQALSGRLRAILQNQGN
# PHOSPHO1 block: PHOSPHO1 (human) inhibition | recombinant PHOSPHO1, absorbance phosphatase assay | inhibition, % at 13.3 µM | hit rate 1.1% among 290,000 | Q8TCT1; in the data active means inhibition above about 60%
# Target sequence (Q8TCT1 whole entry, looked up): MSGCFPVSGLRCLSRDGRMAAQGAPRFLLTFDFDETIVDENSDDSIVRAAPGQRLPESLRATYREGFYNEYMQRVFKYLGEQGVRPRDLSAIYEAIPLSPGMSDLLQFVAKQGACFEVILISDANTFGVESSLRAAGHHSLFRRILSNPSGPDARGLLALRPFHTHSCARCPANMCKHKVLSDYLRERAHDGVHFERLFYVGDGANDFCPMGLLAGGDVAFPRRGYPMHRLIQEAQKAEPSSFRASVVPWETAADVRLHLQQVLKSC
# rCAG binder: r(CAG) repeat RNA binding | inhibition, % at 3 µM | TO-PRO-1 dye displacement fluorescence | hit rate 1.3% among 370,000 | AID 651821;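 active means inhibition above the plate cutoff, the mean of all test compounds on that plate plus 3 SD, cut at about 35% in these data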;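 further: 0% = DMSO alone and 100% = 100 µM mitoxantrone as full dye displacement; higher means more dye released from RNA so lower well fluorescence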
# APOBEC3G inh: APOBEC3G (human) deaminase inhibition; inhibition, % at 20 µM; Q9HC16; hit rate 0.28% among 330,000; recombinant A3G, ssDNA deamination FAM/TAMRA fluorescence; AID 493012;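 active means inhibition of at least 40% at 20 µM, with no more than 30% in the related APOBEC3A deaminase screen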;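 further: plate controls were DMSO wells with A3G for no effect and wells lacking A3G enzyme for full effect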
# aDG glyco act: increases alpha dystroglycan glycosylation | Pro5-aDG cells, alpha-DG glycosylation AlphaScreen (IIH6); 0% Pro5, 100% B10-LARGE cell signal | activation, % at 10 µM | hit rate 0.22% among 360,000;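 active means activation of at least 8% versus controls, or a plate z-score of at least 8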;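 further: Pro5 are CHO cells carrying HIG-tagged alpha-DG that lacks glycosylation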
# rCAG bind conf: r(CAG) RNA repeat binding, confirmation. hit rate 70% among 4,300. shares compounds with rCAG binder. TO-PRO-1 dye displacement fluorescence. inhibition, % at 3 µM;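 active means inhibition above a per-plate cutoff, the mean inhibition of sample wells plus 3 SD, cut at about 35% in these data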;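 further: loss of TO-PRO-1 fluorescence as compound displaces dye from 1x1 AA loop RNA; 0% = DMSO only wells and 100% = 100 µM mitoxantrone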
# DNA CAG counter: counter-screen for rCAG RNA binders: DNA CAG dye complex inhibitors | inhibition, % at 3 µM | hit rate 94% among 4,300 | shares compounds with rCAG binder | d(CAG) DNA oligo TO-PRO-1 dye displacement, fluorescence;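 active means inhibition above its plate's cutoff, the mean test-well inhibition plus 3 SD, cut at about 4.8% in these data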;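 further: 0% = DNA dye mix with DMSO and 100% = 100 µM mitoxantrone; hits displace the dye from DNA and so lower well fluorescence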
# An asterisk follows results filed as active; ? = inconclusive; . = no result given. An excerpt weighted towards active compounds, which were near 5.4% of everything screened.
SMILES,ALR inh,A3A deaminase,PHOSPHO1 block,rCAG binder,APOBEC3G inh,aDG glyco act,rCAG bind conf,DNA CAG counter
Cc1cc(/C=N/NC(N)=S)c(C)n1-c1cccc(Cl)c1,-1,-1,-132,3,-9,7,.,.
CN(C)c1cccc(N=C2C=C(N3CCOCC3)CC(C)(C)C2)c1,18,25,17,-4,11,0,.,.
CCC(CC)C(=O)N(C)c1c(C)nc2c(OCc3ccc(OC(F)F)cc3)cccn12,.,.,.,-2,.,0,.,.
Cc1nc2c(C(=O)NCc3ccccc3Cl)c[nH]n2c(=O)c1Cl,.,-3,14,81*,-6,0,58*,21*
CC(C)c1ccc(/C=N/n2c(COc3ccccc3)n[nH]c2=S)cc1,1,3,-61,36*,-2,0,48*,11*
COc1ccc(/C(=N\Nc2ccccc2C(=O)O)c2ccccc2)cc1,99*,3,-5,50*,-4,0,43*,12*
O=[N+]([O-])c1ccccc1N/N=C/c1c[nH]c2ccccc12,5,3,24,37*,-2,-1,25,16*
CC(C)(C)S(=O)(=O)N1C[C@H]2CC(=O)C(CCO)=C2[C@@H]1CCO,.,.,.,4,.,.,.,.
Cc1cc(NS(=O)(=O)c2ccc(NC(=O)C(C)Oc3ccc(C(C)C)cc3)cc2)no1 (configuration not stated),.,-2,32,47*,-4,0,49*,16*
O=C1CC(c2ccco2)CC(O)=C1C=Nc1cc(Cl)ccc1Cl (configuration not stated),-1,28,-15,15,21,0,.,.
COc1ccc(NC(=S)NC(NC(=O)c2ccccc2Cl)C(Cl)(Cl)Cl)c([N+](=O)[O-])c1 (configuration not stated),4,0,9,21,-1,0,.,.
CC(Cl)C(=O)N1CCC(C(=O)NCC2COc3ccccc3O2)CC1 (configuration not stated),.,.,.,3,.,.,.,.
Cc1ccc(/C(O)=C2\C(=O)C(=O)N(C)C2c2ccc(Br)cc2)cc1 (configuration not stated),5,-6,39,6,-5,0,.,.
COC(=O)[C@]12C[C@H](CC(=O)NCc3cccs3)C(=O)N(CCc3ccc(OC)c(OC)c3)C1=C[C@H](COCc1ccccc1)O[C@@H]2C,.,.,.,2,.,.,.,.
Cc1ccc(NC(=O)c2cc3c(s2)CCCC3)cc1S(=O)(=O)Nc1ccccc1Cl,-6,2,-9,47*,-1,0,38*,13*
CN(c1c2c(nc3ncnn13)CCCC2)C1CCCCC1,.,.,.,-1,.,.,.,.
CCOC(=O)c1csc(NC(=O)C2CCCN(S(=O)(=O)c3ccccc3)C2)n1 (configuration not stated),.,.,.,3,.,.,.,.
N#Cc1c(-c2ccc(Cl)cc2)cc(-c2cccs2)nc1SCC(=O)O,.,-4,29,66*,1,1,62*,25*
Cc1ccc(NC(=S)NNC(=O)c2ccc(N3CCOCC3)c([N+](=O)[O-])c2)cc1C,23,-1,-4,58*,-8,0,61*,26*
O=C(O)c1cccc(Nc2nc3ccccc3nc2NS(=O)(=O)c2ccccc2)c1,11,-3,.,36*,-6,0,39*,12*
O=C(O)c1ccc(N/N=C/c2ccc(-c3ccc(Cl)cc3Cl)o2)cc1,.,0,16,92*,-1,0,84*,51*
CC(=O)NC1CC2CCCC(C1)N2C(=O)Nc1cccc(C(C)=O)c1 (configuration not stated),.,.,.,-2,.,0,.,.
O=C(Nc1cc(S(=O)(=O)N2CCCCC2)ccc1Cl)c1ccccc1NS(=O)(=O)c1ccc(F)cc1,-5,.,16,89*,.,0,89*,65*
O=C1NC(=O)/C(=C/c2ccccc2OCc2ccccc2)S1,.,-5,16,67*,-6,0,60*,16*
Cc1nnc(NC(=O)c2c(-c3ccccc3)noc2C)s1,5,5,-2,0,2,0,.,.
SMILES,ALR inh,A3A deaminase,PHOSPHO1 block,rCAG binder,APOBEC3G inh,aDG glyco act,rCAG bind conf,DNA CAG counter
O=C(O)c1cnn(-c2nc(-c3ccc(Cl)c(Cl)c3)cs2)c1C(F)(F)F,1,1,.,64*,-5,0,44*,9.5*
CNC(=S)NNC(=O)CSCc1c(Cl)cccc1Cl,24,-1,-103,0,-3,0,.,.
NC(c1ccccc1)c1csc(NC(=O)Nc2ccc(OC(F)(F)F)cc2)n1 (configuration not stated),.,.,.,41*,.,0,35*,13*
O=S(=O)(Nc1cc(Cl)ccc1-n1cncn1)c1cc(Br)ccc1Br,13,0,.,57*,-9,0,56*,21*
CC(=O)N1CCN(c2ccc(N3CCN(C(C)=O)[C@H](C)C3)c(C)c2)[C@H](C)C1,.,.,.,2,.,.,.,.
COC(=O)c1cc(NS(=O)(=O)c2ccc(N3CCCCCC3)c([N+](=O)[O-])c2)cc(C(=O)OC)c1,-4,-1,3,39*,-6,0,60*,20*
CCC(=O)N1CCc2cc(Br)c(S(=O)(=O)NCCCN(CC)Cc3ccccc3)cc21,.,.,.,5,.,.,.,.
CCOc1ccc(/C=C2\SC(=S)N(NS(=O)(=O)c3ccc(C)cc3)C2=O)cc1OC,12,-2,28,83*,-6,0,76*,41*
O=C(O)c1ccc(Cl)c(S(=O)(=O)N2CCC(Cc3ccccc3)CC2)c1,7,-2,16,62*,-6,0,45*,13*
COc1ccccc1OCC(=O)NCCS(=O)(=O)N1CCN(c2ccc(F)cc2)CC1,11,-3,27,-4,-2,0,.,.
Cc1cccc(NS(=O)(=O)c2ccc3[nH]c(=O)cc(C(=O)OC(C)C(=O)Nc4ccc([N+](=O)[O-])cc4)c3c2)c1 (configuration not stated),.,2,38,46*,-4,0,36*,17*
O=C(Nc1nc(-c2ccco2)c(-c2ccco2)s1)c1c(F)cccc1Cl,-2,21,.,78*,9,0,28,14*
CCCCCCn1c(SCC(C)C)nc2c1c(=O)[nH]c(=O)n2C,.,2,18,2,9,2,.,.
O=C(O)COc1ccccc1/C=N/Nc1ccc(S(=O)(=O)Nc2ccc(Cl)cc2)cc1[N+](=O)[O-],5,-1,5,84*,-14,0,91*,70*
Cc1cccc2sc(NNC(=O)c3ccc(S(=O)(=O)N4CCc5ccccc5C4)cc3)nc12,-22,1,-14,54*,4,0,59*,30*
